Bioassay records from PubChem BioAssay.
Sm TGR block – qHTS Assay for the Inhibitors of Schistosoma Mansoni Peroxiredoxins | AID 485364, 2010 | Potency, µM (series often up to 114 µM), for the others: top-dose activity change, negative = inhibition, most hits filed as inhibitors | purified TGR, DTNB reduction, TNB absorbance 405 nm | 360,000 compounds, 3% hits | Schistosoma mansoni thioredoxin glutathione reductase (TGR), Q962Y6; note: potency is the fitted concentration of half-maximal effect; nearly all actives have a fitted effect of over 60% in size
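TGR 20 nM + NADPH 100 uM (dispensed conc.), cpd preinc 15 min RT; start with NADPH (500 uM addition) then DTNB (15 mM addition). Kinetic TNB absorbance, 405 nm filter. Four-parameter Hill fit across titration.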
Tb PYK inh – qHTS of Trypanosoma Brucei Inhibitors; Potency, µM (series often up to 76.8 µM), without a hit: top-dose activity, negative = inhibition, most hits filed as inhibitors; TbPYK enzyme, Kinase-Glo Plus ATP luminescence, 45 min; pyruvate kinase (Trypanosoma brucei), Q57TT1; 410,000 compounds, 0.12% hits; note: potency is the fitted concentration of half-maximal effect; nearly all actives have a fitted effect of over 50% in size
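Enzyme and substrate buffer are dispensed first and compound is pin-transferred. ADP at 130 uM final then starts the reaction, which runs 45 min at room temperature. Detection reagent is added for 10 min before luminescence is imaged.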
FMDV inh – High Throughput Screening for Foot and Mouth Disease Virus Antivirals; FMDV antiviral cell-based qHTS; 410,000 compounds, 1.2% hits; AID 1159524, 2015; Potency, µM (titrated, usually from 57.9 µM), for inactives: at the highest dose activity change, negative = inhibition, most hits filed as inhibitors; calls by dose curve; tested in HEK293T cells; note: read-out not given here; potency is the fitted concentration of half-maximal effect; nearly all actives have a fitted effect of over 45% in size
RE007 growth inh – qHTS Assay for Inhibitors of the HIV-1 protein Vpr | S. pombe RE007 Vpr strain, BacTiter-Glo ATP luminescence, 24 h | Potency, µM (series often up to 92.2 µM), without a hit: at the top dose activity change, negative = less growth, actives largely listed as inhibitors | 360,000 compounds, 0.21% hits | AID 651644, 2012; active = well fitted falling curve with a large enough effect; inconclusive = small, poorly fitted or top-dose-only effect; inactive = no such curve, though single readings can be large or run the other way; note: potency is the fitted concentration of half-maximal effect; nearly all actives have a fitted effect of over 50% in size
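Fission yeast strain RE007, carrying one chromosomally integrated HIV-1 vpr copy, was seeded at OD 0.01 in PMG+AL medium with 23 nL pinned compound. After 24 h at 30 °C and 99% humidity, viability was read by BacTiter-Glo luminescence.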
Giardia FBPA inh – qHTS Assay for Inhibitors of Fructose-1,6-bisphosphate Aldolase from Giardia Lamblia. A8B2U2. purified Giardia FBPA. Potency, µM (highest dose often 59.6 µM), for inactives: at the highest dose activity, negative = inhibition, most hits filed as inhibitors. 290,000 compounds, 0.71% hits. AID 2451, 2010; note: potency is the fitted concentration of half-maximal effect; nearly all actives have a fitted effect of over 55% in size
Target sequence (A8B2U2 whole entry, looked up): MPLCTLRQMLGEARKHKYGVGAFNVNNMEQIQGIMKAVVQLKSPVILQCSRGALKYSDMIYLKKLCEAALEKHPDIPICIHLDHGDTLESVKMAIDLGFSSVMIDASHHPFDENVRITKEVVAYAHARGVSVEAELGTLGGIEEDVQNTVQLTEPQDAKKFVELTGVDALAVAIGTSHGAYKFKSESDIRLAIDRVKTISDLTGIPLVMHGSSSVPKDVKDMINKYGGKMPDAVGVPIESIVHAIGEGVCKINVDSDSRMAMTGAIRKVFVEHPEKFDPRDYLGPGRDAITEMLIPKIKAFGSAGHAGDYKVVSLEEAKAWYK
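Giardia FBPA (40 nM reagent) was preincubated 10 min at RT with compound (up to 57.5 uM final), then substrate plus GAPDH/TPI/NAD/arsenate coupling system with diaphorase/resazurin was added; resorufin fluorescence (525/598 nm) was read after 20 min.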
HCMV antiviral – qHTS Assay for inhibitors of the human cytomegalovirus (HCMV) | HFF cells, HCMV-luciferase reporter, 72 h; active compounds read low | activity change, negative = inhibition, % at 57.5 µM | AID 1259415, 2018 | 410,000 compounds, 4.5% hits; in the data active = activity change below about -60%; inconclusive = no clear call, values can overlap the other calls; inactive = above about -39%
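Cell-based, HFFs, 1000 cells/well, 16 h 37C; cpds in DMSO + HCMV-luc, MOI 1 PFU/cell; 72 h 37C; OneGlo luminescence after 5 min RT; norm. to buffer vs Salinomycin 10uM.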
* = called active by the depositor; ? = inconclusive; · = no result shown; [ ] = remark or other dose. Rows were chosen to be rich in hits. Some 7.7% of all compounds tested hit in one or more screens of this group. Unless noted, calls come from the whole dose curve; as a rule, active = well fitted curve in the direction sought with a large enough effect; inconclusive = small, poorly fitted or top-dose-only effect, or another doubt; inactive = no such curve, though single readings can be large; an effect the other way counts as inactive or inconclusive. % is set by controls: 0 for no effect and ±100 for the full control effect.

SMILES	Sm TGR block	Tb PYK inh	FMDV inh	RE007 growth inh	Giardia FBPA inh	HCMV antiviral
Cc1ccc(-n2nc3c(N4CCC(C(=O)NCc5ccc(C)o5)CC4)nnc(C)c3c2C)cc1	-20.0%	-1.5%	-17.8%	-12.9%	8.3%	-67.4*
COc1ccc(/C=N/NC(=O)c2nc(-c3ccccc3)cc(-c3ccccc3)n2)cc1OC	3.8%	-0.6%	-19.3%	-9.3%	4.6%	12.8
CCCSc1nc2sc3c(c2c(=O)n1-c1ccc(C)cc1)CCCC3	1.6%	1.3%	-13.3%	·	·	5.6
Cc1c(C(=O)N2CCCCC2c2cccnc2)sc2ncnc(NCc3cccs3)c12 (centres undefined)	·	·	7.8%	·	·	·
CNc1nc2cnc(Nc3ccc(C(F)(F)F)cc3)cc2n1-c1cc(OC)c(OC)c(OC)c1	·	·	·	·	·	-13.8
Cc1ccc2c(c1)c1c(n2CC(O)CNC(CO)(CO)CO)CCCC1 (centres undefined)	-11.3%	-0.8%	-19.1%	3.4%	-17.0%	·
Cc1ccc2c(=O)cc(C(=O)Nc3ccc(S(=O)(=O)N4CCCCCC4)cc3)oc2c1C	-0.1%	-7.8%	-7.6%	·	·	10.7
CNC(=O)Nc1ccc2snnc2c1	-4.8%	-2.9%	-0.1%	-8.7%	-3.8%	7.6
COC(=O)CN1C(C(=O)c2ccccc2)=C(OC(=O)c2ccc(F)cc2)c2ccccc2S1(=O)=O	-12.7%	1.0%	-21.1%	·	·	-10.8
Oc1ccc2ccccc2c1CN1CCCC1	2.51µM*	0.1%	-1.6%	-15.5%	-8.2%	-23.2
CCN(CC)S(=O)(=O)c1ccc(C(=O)Nc2cccc(C)c2)cc1	-1.1%	1.7%	·	9.5%	-7.7%	-26.3
COc1ccc(NC(=O)Nc2cccc(Cl)c2Cl)c(OC)n1	4.0%	-1.0%	17.2%	2.7%	-2.3%	-70.0*
Cc1ccc(N2C(=O)/C(=C/c3ccco3)SC2=S)cc1	-12.5%	8.2%	10.0%	-11.4%	-22.6%	5.1
CC(CCc1ccccc1)NC(=O)Cn1c(=O)nc(-c2ccccc2F)c2cc(Cl)ccc21 (centres undefined)	4.6%	-10.6%	-1.8%	·	·	17.5
CCc1ccc(-c2nc(SCC(=O)N(CCOC)c3c(N)n(Cc4ccccc4)c(=O)[nH]c3=O)n[nH]2)cc1	-20.1%	-8.1%	16.6%	-11.0%	·	-78.7*
Cc1c(Br)c([N+](=O)[O-])nn1CC(=O)Nc1c(C)n(C)n(-c2ccccc2)c1=O	-0.6%	0.8%	-5.0%	13.9%	4.2%	-102.0*
Cc1cc(C)cc(NC(=O)CCc2c(C)nn(-c3ccc(N4CCOCC4)nn3)c2C)c1	-7.4%	2.9%	21.4%	-5.4%	6.9%	-37.0
CC(=O)OC1CC(OC2C(O)CC(OC3C(O)CC(O[C@H]4CC[C@]5(C)C6CC[C@]7(C)[C@@H](C8=CC(=O)OC8)[C@@H](O)C[C@]7(O)[C@@H]6CC[C@@H]5C4)OC3C)OC2C)OC(C)C1OC1OC(CO)C(O)C(O)C1O (some centres undefined)	·	0.9%	·	·	·	·
Cc1ccnc(SCC(=O)N2CCc3ccccc3C2)n1	31.6µM*	-4.2%	6.9%	-1.3%	-5.2%	5.4
CCCC(O)(CCN1CCCCC1)c1ccc(OCC)cc1 (centres undefined)	3.98µM*	-4.5%	-20.9%	-5.1%	-5.4%	26.3
COc1ccc(/C=N/c2oc(-c3ccccc3)cc2C#N)cc1OC	?	-14.3%	-5.7%	-26.1%	?	-103.3*
Cc1ccc(-n2nc3c(N4CCC(C(=O)NCCc5ccco5)CC4)nnc(C)c3c2C)cc1	-22.2%	0.0%	?	-2.9%	·	-38.6
COCCCNc1nnc(Cc2ccccc2)c2ccccc12	0.0%	0.1%	5.7%	1.5%	4.2%	-27.1
Cc1ccc(/C=N/NC(=O)c2cccc3ccccc23)o1	-19.2%	-1.6%	6.4%	0.7%	4.4%	-10.2
Nc1c(Cl)ncnc1NCc1cccnc1	-5.7%	7.5%	-22.9%	1.3%	-1.0%	-11.9
SMILES	Sm TGR block	Tb PYK inh	FMDV inh	RE007 growth inh	Giardia FBPA inh	HCMV antiviral
COc1ccc(OCc2n[nH]c(=S)n2Cc2ccco2)cc1	0.8%	2.82µM*	30.5%	2.0%	-0.5%	-22.0
Nc1ncnc(N)c1NC(=O)c1ccccc1	·	·	·	·	·	-101.3*
Cc1ccc(CN2C(=O)CC(Nc3ccc(N4CCOCC4)cc3)C2=O)cc1 (centres undefined)	39.8µM*	-21.9%	0.7%	-13.3%	0.8%	2.7
Cc1ccccc1Cn1c(CN2CCC(C(=O)NCCN(C)C)CC2)cc2ccccc21	6.4%	-0.2%	-19.3%	·	·	?
C=C1CCN(C(CC(C)C)C(=O)NCc2ccc(Cl)cc2)S(=O)(=O)c2ccccc21 (centres undefined)	·	·	·	·	-2.8%	·
O=C(Nc1ccc2c(c1)nc1n2CCN(C2CCCCC2)C1)NC1CCCCC1	12.6µM*	·	·	·	?	·
O=C1C=CC2=C3c4cc(O)c(O)cc4CC3(O)COC2=C1O (centres undefined)	·	?	?	-14.7%	11.2µM*	-36.3
Nc1c(Cl)ncnc1NCCc1ccc(O)cc1	0.0%	6.8%	-25.3%	-4.3%	1.2%	-69.8*
O=C(CC(c1ccc(F)cc1)c1ccco1)Nc1nccs1 (centres undefined)	39.8µM*	-0.4%	-8.3%	11.3%	-7.3%	-29.4
COCCNC(=O)c1cc(-c2ccc(-c3ccccc3)cc2)nc2ccccc12	0.0%	1.7%	14.1%	-0.8%	·	-77.2*
CN(C)c1ncc2nc(-c3cccs3)c(=O)n(CCC#N)c2n1	·	·	-16.7%	·	-1.0%	·
O=C(Nc1ccc(F)cc1)Nc1ccc2snnc2c1	-8.1%	-1.5%	-17.0%	·	·	-75.1*
CC1(C(=O)NCc2ccccc2)CN(S(C)(=O)=O)CC(=O)N1Cc1ccco1 (centres undefined)	·	·	·	·	·	-6.1
CC(C)(C)OC(=O)NCCCCCNC(=O)c1[nH]cnc1C(=O)Nc1ccccc1	-5.3%	-3.2%	-29.0%	1.8%	·	25.6
Fc1ccc(C2=CSC3=NCCN23)cc1	·	2.7%	-2.5%	2.8%	-8.7%	10.1
O=C(O)CSc1ncnc2nc[nH]c12	-15.0%	-10.2%	8.3%	-19.4%	-0.2%	-1.8
COc1ccc(C(=O)Nc2cccc(/C=C/c3nc4ccccc4c(=O)[nH]3)c2)cc1	9.9%	-1.7%	?	-4.9%	-7.4%	-84.2*
